Screening results deposited in PubChem BioAssay by several laboratories.
Rows were chosen to be rich in hits. Some 27% of all compounds tested hit in one or more screens of this group.
Cav3 T inh: human Cav3.2 channel inhibition, primary screen; O95180; Cav3.2-expressing cells, Fluo-4 calcium fluorescence FDSS; hits give low values; B-score at 10 µM; 100,000 compounds, 4% hits; AID 449739;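 active = single-dose well whose peak fluorescence ratio is a statistical outlier from its plate by either plate-standardised score or position-corrected B-score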
PTK2B oligo ant: blocks oligomerization of human Pyk2 in cells; Q14289; Q293 cells, Pyk2 FERM NanoBiT luminescence; hits give low values; z-score (the deposit names both 25 µM and 10 µM); 99,000 compounds, 0.83% hits; AID 1347419;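 active = Z-score of -3 or lower, scaled per plate to the spread of control and sample wells; inactive = z-score above -3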;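 note: negative z-score means lost luminescence so less FERM oligomerization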
CYP2C19 act: cytochrome P450 2C19 (human) activation; 96,000 tested, under 10 active; recombinant CYP2C19, luciferin-H EGE luminescence; hits give high values; 0 = fully inhibited enzyme, 1 = untreated enzyme; activation factor at 5 µM; AID 1025; P33261;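 active = activation factor of at least 2 at 5 µM in the primary screen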;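 note: 0 = wells with 2.5 mM tranylcypromine and 1 = vehicle-only wells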
CYP2C9 act: increases human cytochrome P450 2C9 activity. 96,000 compounds, 1.4% hits. P11712. activation factor at 5 µM. recombinant CYP2C9, luciferin-H conversion, luminescence; hits give high values; factor 1 = untreated enzyme, 0 = blocked;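 active = activation factor of 2 or more for CYP2C9 at a 5 µM dose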;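 note: 0 = sulfaphenazole-blocked wells and 1 = vehicle-only wells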
Target sequence (P11712 whole entry, looked up): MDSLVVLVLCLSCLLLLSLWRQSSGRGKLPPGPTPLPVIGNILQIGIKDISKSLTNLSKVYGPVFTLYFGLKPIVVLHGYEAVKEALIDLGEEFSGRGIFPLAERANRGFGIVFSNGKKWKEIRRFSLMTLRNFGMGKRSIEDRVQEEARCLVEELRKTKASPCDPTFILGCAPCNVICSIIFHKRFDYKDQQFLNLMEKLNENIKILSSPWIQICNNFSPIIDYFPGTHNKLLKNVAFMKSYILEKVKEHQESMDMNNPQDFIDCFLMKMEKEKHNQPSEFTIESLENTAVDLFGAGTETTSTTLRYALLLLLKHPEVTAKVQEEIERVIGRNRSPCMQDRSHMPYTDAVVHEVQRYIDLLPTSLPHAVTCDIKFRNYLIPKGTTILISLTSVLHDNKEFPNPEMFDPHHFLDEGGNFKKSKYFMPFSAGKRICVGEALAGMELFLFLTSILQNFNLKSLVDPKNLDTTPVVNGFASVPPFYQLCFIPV
CYP2C19 inhib: blocks human cytochrome P450 2C19. CYP2C19 Supersomes, luciferin-H EGE luminescence, 30 min. inhibition, % at 5 µM. 96,000 compounds, 21% hits. AID 778;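 active = CYP2C19 inhibition above a set limit at 5 µM in the primary screen, cut at about 50% in these data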;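 note: plate controls were negative control wells for no effect and 2.5 mM tranylcypromine positive control for full effect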
CYP2C9 inh: blocks human cytochrome P450 2C9; 96,000 compounds, 20% hits; CYP2C9 Supersomes, luciferin-H conversion, luminescence; inhibition, % at 5 µM; P11712;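 active = blocking of liver enzyme CYP2C9 beyond about 50% at 5 µM, limit read from the data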
* hit, by the source's call; . = no result given.

SMILES | Cav3 T inh | PTK2B oligo ant | CYP2C19 act | CYP2C9 act | CYP2C19 inhib | CYP2C9 inh
CS(=O)(=O)N(CC(=O)N1CCN(c2ccccc2)CC1)c1ccc(Cl)c(C(F)(F)F)c1 | -5.3* | 1.1 | 0 | 1.8 | 96* | -83
Brc1ccccc1-c1nnc2sc(Cc3ccccc3)nn12 | -2 | -1.8 | 0 | 0.4 | 95* | 62*
C=C1CCN(c2ccc(C(=O)O)cc2[N+](=O)[O-])CC1 | 0.89 | . | . | . | . | .
Cc1noc(C)c1CSc1nc2ccccc2n1CCc1ccccc1 | -4.1* | -1.1 | 0.4 | 0.4 | 63* | 62*
O=C(OCc1cccs1)c1ccccc1NS(=O)(=O)c1ccc2c(c1)OCCO2 | -4.8* | -1.4 | 0.4 | 0.8 | 60* | 24
CC(C)N(Cc1nc(-c2ccc(Cl)cc2)no1)C(=O)CCCN1C(=O)c2ccccc2C1=O | -5* | . | 0.1 | 0.1 | 88* | 86*
COc1ccc(C2(C(F)(F)F)NC(=O)N(C)C(=O)N2C)cc1 (centres undefined) | 0.48 | -0.43 | 0.9 | 1 | 12 | -4
CCOC(=O)c1cccc(NC2c3ccccc3C(=O)N2Cc2ccco2)c1 (centres undefined) | -6.6* | . | 0.6 | 0.6 | 39 | 44
CCCCN(C(=O)NC(=O)Nc1cccc(C)c1C)S(C)(=O)=O | . | 0.23 | 1 | 0.8 | 3 | 18
CCOc1ccccc1N1CC(O)=C(c2nc3ccccc3s2)C1=N | -3.5 | -2.5 | 0.4 | 0.4 | 59* | 58*
Clc1ccc(-c2nnc(SCc3nc(-c4ccccc4)no3)o2)cc1 | 0.0014 | . | 0.9 | 0.3 | 10 | 71*
CC(C)c1ccc(NC(=O)Cn2cccc2C2=NC(c3ccccc3)CO2)cc1 (centres undefined) | . | -3 | . | . | . | .
O=C(NCc1ccc(Cl)cc1)c1cc(-c2cccs2)on1 | -4.1 | -0.14 | 0.5 | 0.4 | 51* | 60*
Cc1ccc(/C(O)=C2/C(=O)C(=O)OC2c2ccc(Cl)cc2)cc1 (centres undefined) | -2.5 | 0.97 | 1 | 0.5 | -1 | 50
O=C(CCN1C(=O)C2C3C=CC(C4CC34)C2C1=O)Oc1cccc2cccnc12 (centres undefined) | 0.73 | 0.09 | 0.9 | 1 | 15 | -2
O=S(Cc1cc(Sc2ccccc2)nc(-c2ccccc2)n1)c1ccccc1 (centres undefined) | 0.033 | -1.2 | 0 | 0.1 | 98* | 94*
CN(c1nc2c(c(=O)n(C)c(=O)n2C)n1CC(=O)c1ccccc1)C1CCCCC1 | -0.77 | -0.43 | 0.5 | 0.3 | 46 | 66*
CN1CC(c2ccc(Cl)c(Cl)c2)[C@@]2(COc3ccccc3C2=O)[C@@]12C(=O)Nc1ccccc12 (some centres undefined) | 0.46 | -3.4* | 1 | 0.2 | -2 | 77*
COc1ccc(CN2CCN(S(=O)(=O)c3ccc(C)cc3)CC2)cc1Br | -0.63 | -1 | 0.8 | 0.5 | 23 | 45
CCOC(=O)c1c(C)[nH]c(C(=O)COC(=O)c2ccncc2)c1C | . | 1.1 | 0.8 | 0.1 | 16 | 92*
O=C(O)/C(=C\c1ccco1)NC(=O)c1cccc2ccccc12 | 0.57 | -0.6 | 0.9 | 0.9 | 14 | 9
CCOC(=O)Cn1c(=O)oc2cc(S(=O)(=O)N3CCn4c3nc3ccccc34)ccc21 | 1.7 | . | 0.9 | 1.2 | 15 | -18
COC(=O)c1ccc(C23CC4(C2)[C@H](CN(C)[C@@H]4c2ccccc2)C3c2ccc(Cl)nc2)cc1 (some centres undefined) | -0.14 | . | . | . | . | .
O=C(COc1nc2ccccc2nc1N1CCOCC1)N1CCc2ccccc21 | 0.015 | 1.6 | 1.2 | 1 | -19 | 3
COc1ccc(-c2nnn(CC(=O)NCCc3c[nH]c4ccccc34)n2)cc1OC | -1.8 | 0.93 | 0.4 | . | 64* | .
SMILES | Cav3 T inh | PTK2B oligo ant | CYP2C19 act | CYP2C9 act | CYP2C19 inhib | CYP2C9 inh
Oc1c(C(c2cccs2)N2CCOCC2)sc2ncnn12 (centres undefined) | 0.7 | . | 1.1 | 1.2 | -8 | -24
COc1ccc(Cl)cc1S(=O)(=O)Oc1ccc(NC(C)=O)cc1 | -0.22 | -0.42 | . | . | . | .
CCCS(=O)(=O)n1nc(-c2ccc(OC)cc2)cc1N | 0.028 | . | 0.1 | 0.1 | 94* | 87*
COc1ccc2c(c1)C(=O)CC(c1ccccc1F)O2 (centres undefined) | . | -0.13 | 0.1 | 1.1 | 87* | -13
CCOc1ccc2cc(/C=C/C(=O)c3ccco3)c(Cl)nc2c1 | . | 2.7 | 0.8 | 0.7 | 18 | 25
COc1ccc(C(=O)Nc2ncc3c(n2)CC(c2ccco2)CC3=O)cc1 (centres undefined) | 1 | 0.15 | 0.9 | 0.9 | 6 | 12
CCn1c(CC(=O)Nc2ccc(C)c(Cl)c2)nnc1SCC(=O)Nc1nc(C)cs1 | -1.8 | 0.09 | 0.8 | 0.4 | 24 | 63*
Cc1ccc(C2C3CSCC=C3C(C#N)=C(N)C2(C#N)C#N)cc1 (centres undefined) | -0.67 | -0.41 | 0.7 | 0.2 | 29 | 81*
NC(=O)c1oc2ccc(Cl)cc2c1NC(=O)CN1CCOCC1 | 1.5 | 0.5 | 0.5 | 0.8 | 52* | 16
Cc1onc(-c2ccccc2)c1C(=O)NCCc1ccc(Cl)cc1 | -0.46 | -0.05 | 0.8 | 0.7 | 18 | 26
Nc1cc(N)nc(SCC(=O)Nc2ccc3c(c2)OCCCO3)n1 | -0.62 | 1.2 | 0.7 | 0.6 | 26 | 45
Cc1cc(NC(=O)CSc2nnc(-c3c[nH]c4ccccc34)n2-c2ccc(F)cc2)no1 | -0.003 | . | . | . | . | .
CCCn1c(SCC(=O)Nc2nnc(-c3ccccc3)s2)nnc1-c1ccccn1 | -4 | -0.12 | 0.3 | 0.3 | 73* | 71*
c1cn(-c2ncnc3sc4c(c23)CCCC4)cn1 | -1.1 | -0.48 | 0.7 | 0.9 | 28 | 9
COc1ccccc1CNC(=O)c1cnc2ccccn2c1=O | 1.6 | . | 0.8 | 1.2 | 18 | -19
O=C(CN1C(=O)CNC1=O)Nc1cccc(C(F)(F)F)c1 | -0.089 | -0.44 | 1 | 1 | -3 | -3
Cc1nnsc1NC(=O)OCC(C)(C)C | 0.56 | 0.44 | 1 | 1.2 | 2 | -19
COc1ccc(S(=O)(=O)Cc2ccc(C(=O)N3CCN(Cc4ccccc4)CC3)o2)cc1 | -0.51 | . | 0.7 | 0.1 | 32 | 87*
COC(=O)C1=C(C(=O)OC)[C@@H]2N(C)c3ccc(OC)cc3[C@@]23C[C@@H](C(=O)OC)N(C(=O)c2cc(C)oc2C)C3=N1 | 0.07 | . | . | . | . | .
Cn1c(SCC(=O)NC2CC2)nnc1-c1cccc(NC(=O)c2ccccc2F)c1 | 0.9 | 0.32 | 0.8 | 0.9 | 24 | 10
O=C(COc1ccccc1)NNC(=S)NC(=O)c1ccc(Cl)cc1Cl | -4.1* | . | . | . | . | .
CCOC(=O)C1CCCN(C(=O)c2ccc(C)cc2O)C1 (centres undefined) | -0.25 | 0.41 | 0.2 | 0.7 | 81* | 25
COc1ccccc1N1CCN(CC(O)COc2ccc3c(c2)CCC3)CC1 (centres undefined) | -6.1* | 0.88 | 1 | 1.3 | 4 | -34
Cc1cccc(S(=O)(=O)Nc2cccc(-c3cn4ccsc4n3)c2)c1 | -1.2 | -2.1 | 0.2 | 0.1 | 80* | 91*
